# Screening data: PubChem, ICCB-Longwood Screening Facility, Harvard Medical School
# S aureus helic = S. aureus DNA helicase inhibition | inhibition, % (no concentration beside the values) | purified S. aureus helicase, fluorescence unwinding assay | hit rate 0.05% among 120,000; in the data active = inhibition above about 25%, passing the limit was not always enough
# Sa growth 42C = blocks Staphylococcus aureus growth; hit rate 0.53% among 170,000; relative growth, % (test concentration not listed); S. aureus RN4220 growth, OD600, 20 h, 42 °C; active compounds read low;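 active = relative growth at most 50% at the other temperature and 20+ points below 30 °C, or under 10% at both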
# Numbers stand for hits; - = inactive; . = no result given. This is a sample that favours compounds with a hit; in the whole collection about 0.52% have one here.
SMILES,S aureus helic,Sa growth 42C
CCCCNC(=O)CN1CCN(Cc2cccc(OCC)c2OC)CC1,-,-
CCS(=O)(=O)C1=NN2C(=N)/C(=C\c3ccc(-c4ccccc4)o3)C(=O)N=C2S1,-,44
O=c1cc(C(F)(F)F)[nH]c2c(OC(F)(F)F)cccc12,.,3.4
Cc1cn(C2CC(O)C(CO)O2)c(=O)[nH]c1=O (stereo not drawn),-,-
CCC1CCc2nc3sc(C(=O)NCCc4ccc(OC)cc4)c(N)c3cc2C1 (stereo not drawn),-,-
CC(=O)N1CCN(c2ccc(OCC3CO[C@](Cn4ccnc4)(c4ccc(Cl)cc4Cl)O3)cc2)CC1 (stereo partly drawn),.,2.6
O=c1cc(C(F)(F)F)[nH]c2ccc(Br)cc12,.,-
CCCSc1ncc(Cl)c(C(=O)Nc2ccc(S(=O)(=O)N(C)c3ccccc3)cc2)n1,.,-
CC(C)(C)OC(=O)N1CCNC(=O)C1,-,.
O=C1/C(=C/c2ccncc2)CCC/C1=C\c1ccncc1,-,-0.2
Cc1ccc(Oc2ccccc2NC(=O)CN2CSCC2=O)cc1,-,-
CC(C)CNC(=O)c1ccc2snnc2c1,-,-
Cc1oc2c(c1C(=O)N1CCc3ccccc3C1)C(=O)c1ccccc1C2=O,-,6.5
N#C/C(=C/c1ccccc1)c1cccc(C#N)c1,-,-
CCOC(=O)N1CCC(=NNC(=O)COc2ccc(C)cc2C(C)C)CC1,-,-
COc1cc(OC)cc(C(=O)Nc2ccnn2C2CCCCC2)c1,-,-
COc1ccc(NC(=O)c2sc(=S)n3c2[nH]c(=O)c2ccccc23)cc1,-,-
CCN(CC)S(=O)(=O)c1cccc(C(=O)OCC(=O)c2ccc3c(c2)OCO3)c1,-,-
Cc1oc2c(c1C(=O)NCCCN1CCOCC1)C(=O)c1ccccc1C2=O,-,1.7
CN(Cc1ccccc1)S(=O)(=O)c1ccc(NC(=O)c2nc(S(C)(=O)=O)ncc2Cl)cc1,-,6.2
COC(=O)c1ccc(O)c(Sc2cc(C(=O)OC)ccc2O)c1,-,1.9
COc1ccc(/C=C(\C#N)c2ccc(C)cc2)cc1,.,44
O=c1[nH]c(=O)n([C@H]2C[C@H](O)[C@@H](CO)O2)cc1F,.,-0.6
Cc1ccc(NC(=O)CN2C(=O)S/C(=C\c3ccc(C)o3)C2=O)cc1,-,-
N#CC1=C(N)Oc2nc[nH]c(=O)c2C1c1ccccc1Cl (stereo not drawn),-,-
SMILES,S aureus helic,Sa growth 42C
CCOc1cccc(C(=O)Oc2cccc3ccc(C)nc23)c1,-,-
C[n+]1ccc(/C=C/c2ccc(N3CCCC3)o2)cc1,57,-
O=C(CCC1CC(=O)Nc2ccccc21)NCCC1=CCCCC1 (stereo not drawn),-,-
CC(=O)Nc1ccc2c(c1)OCO2,-,-
O=C(Nc1cccc(Cl)c1)c1c(NC(=O)C(F)(F)F)sc2c1CCCC2,.,-1.2
c1cncc(-c2nc(Nc3ccc4c(c3)OCO4)c3ccccc3n2)c1,-,-
COC(=O)c1c2c(n3ccc(C)cc13)C(=O)c1ccccc1C2=O,-,7.5
N#C/C(=C\c1ccc(F)cc1)c1c[nH]c2ccccc12,.,42
O=C(NC1CC1)c1cc(-c2cccnc2)nc2ccc(S(=O)(=O)N3CCCCCC3)cc12,.,-
N=c1c2c(-c3ccccc3)c(-c3ccccc3)n(Cc3ccco3)c2ncn1CCCN1CCOCC1,-,-
CCN(CC)S(=O)(=O)c1cccc(-c2nnc(SCC(=O)Nc3cc(C)c(Cl)cc3OC)o2)c1,-,-
C=C(NC(=O)C(=C)NC(=O)c1csc(C2=NC3c4csc(n4)C4NC(=O)c5csc(n5)C(C(C)(O)C(C)O)NC(=O)C5CSC(=N5)C(=CC)NC(=O)C(C(C)O)NC(=O)c5csc(n5)C3(CC2)NC(=O)C(C)NC(=O)C(=C)NC(=O)C(C)NC(=O)C(C(C)CC)NC2C=Cc3c(C(C)O)cc(nc3C2O)C(=O)OC4C)n1)C(N)=O (stereo not drawn),.,-1.0
c1cncc(-c2nnc(SCC3CCCCC3)o2)c1,-,-
C[C@@H]1CN(c2c(F)c(N)c3c(=O)c(C(=O)O)cn(C4CC4)c3c2F)C[C@H](C)N1,.,-0.1
c1ccc(-c2csc3ncnc(NCCCn4ccnc4)c23)cc1,.,-
O=S(=O)(c1cccc2ccccc12)N1CCCCC1,-,-
C=CCNC(=O)CSc1nncn1-c1ccccc1,-,-
N#C/C(=C\c1ccccc1)c1cccc(Cl)c1,.,44
CCN1CCN(Cc2ccc(NC(=O)c3cc4ccc5cccnc5c4[nH]3)cc2)CC1,91,-
Cc1cccc2nc(-c3ccccn3)c(Nc3ccccc3)n12,.,-
CCOc1cc2[nH]c(=S)n(CCCC(=O)N3CCCCCC3)c(=O)c2cc1OCC,-,-
O=C1/C(=C/c2cccnc2)CCCC/C1=C\c1cccnc1,-,.
COc1cccc2c(=O)cc(C)[nH]c12,-,-
Cc1ccc2cccc(OC(=O)c3ccc(Br)o3)c2n1,-,0.3
COC(=O)CNC(=O)c1cccnc1Oc1ccc(Cl)cc1,.,-
O=C(O)c1cc2c([nH]c1=O)CCC2,-,-
